SMILES strings stand for the structures. Screen size: about 69,000 compounds; about 8,600 (12%) showed an effect of 50% or more. The sample holds strong results, similar compounds and a random draw of the others, so the mix is not that of the screen.

This assay deals with Plasmodium berghei. In words: Screen against P. berghei liver stage (PbLuc), transformed with Luciferase, at 10uM. Format: functional, HepG2. Particulars: tested at 10 uM.
With `CC(C)(C)C(=O)N1CCC2(CNS(=O)(=O)c3cnccc3O2)C1` (stereo unspecified), the INHIBITION is listed as 53.2%.

Regarding `Cn1nccc1-c1ncc2c(c1C(=O)O)CCN(Cc1cccnc1)C2`, the INHIBITION is reported as 13.7%. For the compound `CC(C)(C)NC(=O)N1CCC(Oc2ccc(C(F)(F)F)cn2)CC1`, the INHIBITION is recorded as 86.3%.

Take `CC1CCN(CCNC(=O)c2ccn(-c3ccc(F)cc3)n2)CC1`: the INHIBITION is recorded as -43.5%. As to `Cc1[nH]c2c(C)cccc2c1CC(=O)N(C)CCN(C)C`, the INHIBITION came out at 34.15%. In the case of `Cc1cnn(CCC(=O)N2CCCN(c3nc(C)cs3)CC2)c1`, the INHIBITION is listed as 17.4%. With `O=C(Cn1nc(Br)nc1Br)N1CCOCC1` the figure was 15.5%; with `CC(c1ccco1)N(C)Cc1nc2c(cnn2C)c(=O)[nH]1` (stereo unspecified), 66.8%. For the compound `Cc1noc(C)c1CNC(=O)Nc1ccc(N2CCOC(C)C2)cc1` (stereo unspecified), the INHIBITION amounted to 5.94%.

As for `NC(=O)C(CNC(=O)COCC(F)(F)F)Cc1ccc(F)cc1` (stereo unspecified), the INHIBITION is reported as 17.4%.

In the case of `c1ccc(C(CNc2ncccn2)N2CCOCC2)nc1` (stereo unspecified), the INHIBITION stood at 3.48%.

Regarding `CN1CCN(c2nsc(-c3cccnc3)c2C#N)CC1`, the INHIBITION is given as 62.3%. For the compound `Cc1cnn(CC2CCCN2C(=O)CCc2ccco2)c1` (stereo unspecified), the INHIBITION was determined as 45.9%.

In the case of `O=C1CCN(C(=O)c2ncoc2-c2ccco2)c2ncccc2N1`, the INHIBITION came out at 15.1%. For the compound `Cc1cc(OC(F)F)c(C(=O)N2CCC(CN(C)C)CC2)s1`, the INHIBITION was -9.44%. `N#Cc1ccc(F)c(CNC(=O)NCCC(=O)NC2CCCC2)c1`: the INHIBITION is listed as 22.5%. In the case of `COCC1CN(C(=O)Cc2cccs2)Cc2c1cnn2C` (stereo unspecified), the INHIBITION is listed as 66%. With `O=C(N[C@@H]1CN(c2ncccn2)C[C@@H]2CCCO[C@@H]21)c1cccnc1` the figure was 4.61%. In the case of `CC(=O)N1CCC(C(=O)N2CCOC(CC3CCCCC3)C2)CC1` (stereo unspecified), the INHIBITION was 54.8%. To `Cc1ccccc1-n1nc(C)c(CN(C)C(C)Cc2ccccn2)c1C` (stereo unspecified) belongs 24%; to `O=C(NCCc1ccccc1)C1CCN(C(=O)Cn2cncn2)C1` (stereo unspecified), 3.48%; to `CCOCCN1CCc2cncnc2C1`, 53.3%. Take `CCCn1cc(NC(=O)c2ccc(N(C)CC)cc2)ccc1=O`: the INHIBITION is reported as 46.6%. For `Cn1cnc2cc(CCC(=O)Nc3nc[nH]n3)ccc21`, the INHIBITION is reported as 39.2%. `CCCC(=O)Nc1ccc2c(c1)C1(CCOCC1)CN2CCOC`: the INHIBITION was 52.1%. Consider `CCOC(=O)C(C)NC(=O)N1CCN(c2nc3ccccc3n2C)CC1` (stereo unspecified), for which the INHIBITION is on record as 45%. As for `Cc1nc[nH]c1CN1C[C@H]2CC[C@@H](C1)N(C(=O)c1cnn(C)c1)C2`, the INHIBITION is recorded as 10.7%.

Consider `Cn1ccc(CN2CC(Cc3nccc4cc[nH]c34)C2)n1`, for which the INHIBITION is recorded as 41.5%. With `Cc1ccc(C(=O)N(C)CCNS(C)(=O)=O)cc1Br` the figure was 23.9%; with `CN1CCN(C2CCCC2)C(CCO)C1` (stereo unspecified), 7.24%; with `Cc1cc(CN(C)CCN(C)c2ccccc2)no1`, 82.4%. In the case of `COc1ccc(CCNC(=O)C(C)Nc2cccc(C)c2C)cc1` (stereo unspecified), the INHIBITION was 20.9%.

Turning to `COCCn1ccnc1-c1cc(CN2CCCCC2)cs1`, the INHIBITION is reported as 8.51%. For the compound `c1cnc(-c2nn3c(CN4CCCCC4)nnc3s2)cn1`, the INHIBITION was 6.83%. `Cn1cc(C[C@H]2[C@H](N3CCOCC3)CCN2C(=O)c2ccco2)cn1`: the INHIBITION was 17.1%. With `O=C(Nc1cccnc1)NC(CCCO)c1ccccc1` (stereo unspecified) the figure was 14.1%.

Regarding `CN(C)S(=O)(=O)N1CCN(c2cc(-n3cccc3)ncn2)CC1`, the INHIBITION is given as 14.4%. For `CNC(=O)N1CC[C@@H]2CN(Cc3cccc(OC)c3)S(=O)(=O)[C@@H]2CC1`, the INHIBITION was 63.8%. Take `CC(CNCc1ccc(Cl)c(Cl)c1)Oc1ccccn1` (stereo unspecified): the INHIBITION came out at -41.8%. With `O=C(c1sccc1C1CC1)N1CCN(CC(F)(F)F)CC1`, the INHIBITION is listed as 27.6%. For the compound `CCc1ccsc1C(=O)N1CCCN(Cc2cscn2)CC1`, the INHIBITION came out at -16%. As to `O=C(c1ccncc1F)N1C[C@@H]2CC[C@H]1CN(Cc1cccnc1)C2`, the INHIBITION amounted to 22.7%. Regarding `O=C(c1c2c(NCC3CC3)ncnc2n2ccccc12)N1CCCC1`, the INHIBITION amounted to 26.5%. Regarding `CNC(=O)CN1CCC(NC(=O)Cc2ccc3c(c2)OCCO3)CC1`, the INHIBITION stood at -53.2%.

Consider `Cc1c(C)n(CC(O)CN2CCN(CCO)CC2)c2c(Cl)cccc12` (stereo unspecified), for which the INHIBITION stood at 28.6%. For `COc1cc(C(=O)Nc2nc(C)no2)ccc1OC(F)F`, the INHIBITION stood at 81.1%. To `NC(=O)C1CCN(C(=O)c2ccn(-c3ccc(F)cc3)n2)C1` (stereo unspecified) belongs 16.1%.

Turning to `CSCC(CCO)NC(=O)Nc1ccc(Br)cc1` (stereo unspecified), the INHIBITION is 53.8%. Consider `Cc1cnn(C2CN(CC(=O)NCCc3cccs3)C2)c1`, for which the INHIBITION is given as 45.7%. As to `CCC(NC(=O)C1CCN(C(=O)C2CC2)CC1)c1cn2cccnc2n1` (stereo unspecified), the INHIBITION is on record as 22.9%. Turning to `Cc1nc(Nc2ncccn2)cc(C2CCCN2C2CCOCC2)n1` (stereo unspecified), the INHIBITION was 15.4%.

Source of the values: ChEMBL document CHEMBL4513216, “Probing the Open Global Health Chemical Diversity Library for Multistage-Active Starting Points for Next-Generation Antimalarials” (ACS Infect Dis, 2020).
